The record followed here is PubChem BioAssay (EPA / NIEHS).

SMILES strings stand for the structures. Several values for one entry are separate records, joined by “and”; a condition that tells them apart may be missing. Identical values can stand only once. A structure can be active in one record and inactive in another. Activity calls are given as the source filed them. The calls were made as follows: active = hit-call score of the fitted dose curve at least 0.9, where 1 is the maximum; inactive = score below 0.9.

Read-out in this experiment: urokinase plasminogen activator (uPA), PLAU (gene 5328)
Nature of the experiment: BSK_KF3CT_uPA: BioMAP Diversity Plus: KF3CT Assay for urokinase plasminogen activator (uPA) Biomarker Activity (AID 2283075). Particulars: primary human keratinocytes with fibroblasts; actives raise or lower the signal. Here is the method: BSK_KF3CT is a cell-based, multiplexed-readout assay that uses keratinocytes and foreskin fibroblasts, a human skin primary cell co-culture, with measurements taken at 24 hours after chemical dosing in a 96-well plate.BSK_KF3CTA is an assay component measured in the BSK_KF3CT assay. It measures uPA antibody related to regulation of gene expression using ELISA technology.Data from the assay component BSK_KF3CTA was analyzed into 1 assay endpoint. This assay endpoint, BSK_KF3CTA, was analyzed with bidirectional fitting relative to DMSO as the negative control and baseline of activity. Using a type of binding reporter, gain or loss-of-signal activity can be used to understand changes in the signaling as they relate to the gene PLAU. Furthermore, this assay endpoint can be referred to as a primary readout, because this assay has produced multiple assay endpoints where this one serves a signaling function. To generalize the intended target to other relatable targets, this assay endpoint is annotated to the protease intended target family, where the subfamily is serine protease.
The levels of cell surface (or secreted, indicated by the prefix "s") biomarker endpoints were measured by ELISA. Overt cytotoxicity to cells in confluent adherent cultures (all systems other than the BT system) was assessed by measuring total protein levels using sulforhodamine B (SRB) staining in parallel cultures at the time of biomarker measurements, indicated as SRB endpoints. For proliferation assays for adherent cell types, individual cell types are cultured at sub-confluence and relative cell numbers quantified by SRB staining at time points optimized for each system (48 h: 3C and CASM3C systems; 72 h: BT and HDF3CGF systems; 96 h: SAg system). SRB was performed by staining cells with 0.1% SRB after fixation with 10% TCA and reading wells at 560 nm.Viability and proliferation of PBMC (T cells) was quantified by Alamar Blue reduction for the SAg and BT systems. For PBMC viability (referred to as PBMC Cytotoxicity within the assay endpoint names), cells were plated (75,000/well in a 96-well plate) and then chemical samples added for 1 h before addition of activators, SEB and TSST-1 (20 ng/mL final concentration each). Cells were incubated for 90 h. Then, Alamar Blue (20 uL/well) (Invitrogen, Cat DAL1100) was added for 6 h, and the plates were read with a fluorescence microplate reader at 546/580 nm (excitation/emission). For PBMC proliferation, cells were plated and activated as above but incubated for only 16 h prior to addition of Alamar Blue. Plates were read after 6 h.
For the compound `Clc1cc(Cl)c(Cl)c(Cl)c1Cl`, the result was inactive.
By AC50 is commonly meant the concentration giving half of the maximal activity seen. Consider `CC/C=C\C/C=C\C/C=C\CCCCCCCC(=O)OC`, for which the half-maximal activity concentration (AC50) was 20 µM (active).
Consider `Nc1nc(N)nc(-c2ccccc2)n1`, for which the outcome was inactive.
As for `CC(C)CCCCCOC(=O)CS`, the result was inactive.
In the case of `C=CCCCCCCCCC=O`, the outcome was inactive.
Same read-out and setting: then `Cc1ccc([N+](=O)[O-])cc1N`, with “inactive”; and `O=C(Oc1ccccc1)c1ccccc1C(=O)Oc1ccccc1`, with “inactive”; and `CCCCCCCCCCCC(C)=O`, with “inactive”.
Take `CCC1(C)C(=O)N(Cl)C(=O)N1Cl` (stereo not given): the outcome was inactive.
Same read-out and setting: then `Nc1ccc(C(=O)O)cc1`, with “inactive”; and `C=CC(=O)NCOCCCC`, with “inactive”.
For `Nc1cccc(N)n1`, the result was inactive.
Regarding `CC=C(C)C=CC=C(C)C`, the AC50 is 3.13 µM (active).
Turning to `CC/C=C\CCOC(=O)c1ccccc1O`, the AC50 is 29.8 µM (active).
Consider `CCCC(C)C(=O)OCC` (stereo not given), for which the result was inactive.
On to `Oc1ccccc1Cc1ccccc1O`, for which the result was inactive.
Take `C=CC(=O)NC(C)(C)C`: the result was inactive.
As to `CC(CCC(=O)O)(c1ccc(O)cc1)c1ccc(O)cc1`, the result was inactive.
Turning to `CCOC(=O)/C=C\C(=O)OCC`, the outcome was inactive.
Same read-out and setting: with `C1CNCCN1` the entry was “inactive”.
Take `C=CC(=O)OCCCCCCOC(=O)C=C`: the AC50 was 20 µM (active).
For `O=C(Cl)c1c(Cl)c(Cl)c(C(=O)Cl)c(Cl)c1Cl`, the outcome was inactive.
For `CC(C)C(=O)OCCc1ccccc1`, the result was inactive.
As for `O=C1CCCCCCCCCCC1`, the result was inactive.
On to `CCc1cccc(C)c1N(C(=O)CS(=O)(=O)O)C(C)COC` (stereo not given), for which the result was inactive.
As to `CC(Cl)COP(=O)(OCC(C)Cl)OCC(C)Cl` (stereo not given), the result was inactive.
Consider `CC(C)c1cccc(C(C)C)c1N`, for which the outcome was inactive.
For `CCCCCCCO`, the result was inactive.
For the compound `CCOC(=O)C1=NN(c2ccc(Cl)cc2Cl)C(C)(C(=O)OCC)C1` (stereo not given), the result was inactive.
In the case of `CC(C)[N+](C)(CCOC(=O)C1c2ccccc2Oc2ccccc21)C(C)C`, the outcome was inactive.
Turning to `CCCCCCOC(=O)CCCCC(=O)OCCCCCC`, the result was inactive.
Consider `CC(c1cc(C(C)(C)C)cc(C(C)(C)C)c1O)c1cc(C(C)(C)C)cc(C(C)(C)C)c1O`, for which the result was inactive.
As for `COc1ccc(C(=O)c2ccccc2)c(O)c1`, the outcome was inactive.
In the case of `CCN1CN(CC)CN(CC)C1`, the result was inactive.
Same read-out and setting: then `O=C1CCCCCCCCCCCN1`, with “inactive”.
As to `c1ccc(Nc2cccc3ccccc23)cc1`, the AC50 is 33.8 µM (active) and 32.2 µM (active).
As to `CCNc1nc(NC(C)(C)C)nc(OC)n1`, the result was inactive.
Consider `c1ccc2c(c1)[nH]c1ccccc12`, for which the outcome was inactive.
For the compound `COc1ccc(C(=O)/C(Br)=C\C(=O)O)cc1`, the result was inactive and the half-maximal activity concentration (AC50) is 31.7 µM (active).
